Laboratory results from PubChem BioAssay AID1159580 (chemical genetic matrix, 2015).
Where “and” joins values, the source holds several entries; their conditions need not be identical. Equal values may be shown once. The whole screen tested about 5,500 compounds, of which about 2,000 (36%) were called active. Roughly 18% stayed inconclusive and do not appear here. Cut-off read from the data, not from the text of the source: active = normalized growth mostly below about 0.91 (no sharp cut-off); inconclusive = no clear call, values can overlap the other calls; inactive = mostly above about 0.92. The list shows a part of the results.

Test: chemical genetic growth profiling, strain panel (AID 1159580);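 note: tested at 20 µM; growth read once vehicle control cultures reached saturation at 30 °C; 1 = growth at the plate median or of vehicle wells; lower values mean less growth of the strain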
Conditions: S. cerevisiae deletion strains, growth OD

Measured: normalized growth

Cc1ccc2c(c1)CC[C@H]1CC(=O)CC[C@]21C
inactive: locus YAL013W, strain DEP1, stronger effect = lower value 1.01 | locus YAL021C, strain ccr4, stronger effect = lower value 0.991 | locus YAL026C, strain drs2, stronger effect = lower value 1.01 | locus YAL030W, strain snc1, stronger effect = lower value 1.01 | locus YBL061C, strain skt5, stronger effect = lower value 1 | locus YBR009C, strain hhf1, stronger effect = lower value 1 | locus YBR021W, strain FUR4, stronger effect = lower value 0.971 | locus YBR023C, strain chs3, stronger effect = lower value 0.998 | locus YBR171W, strain sec66, stronger effect = lower value 0.992 | locus YBR229C, strain ROT2, stronger effect = lower value 0.997 | locus YBR231C, strain swc5, stronger effect = lower value 1.01 | locus YBR279W, strain paf1, stronger effect = lower value 1.01 | locus YCL011C, strain gbp2, stronger effect = lower value 0.995 | locus YCL016C, strain dcc1, stronger effect = lower value 1.01 | locus YCL029C, strain bik1, stronger effect = lower value 0.991 | locus YCL069W, strain vba3, stronger effect = lower value 0.995 | locus YCR088W, strain abp1, stronger effect = lower value 0.998 | locus YDL005C, strain med2, stronger effect = lower value 1.01 | locus YDL035C, strain GPR1, stronger effect = lower value 0.973 | locus YDL040C, strain nat1, stronger effect = lower value 1 | locus YDL074C, strain BRE1, stronger effect = lower value 0.971 | locus YDL101C, strain DUN1, stronger effect = lower value 1.01 | locus YDL134C, strain PPH21, stronger effect = lower value 1 | locus YDL185W, strain tfp1, stronger effect = lower value 0.983 | locus YDL192W, strain arf1, stronger effect = lower value 0.974 | locus YDR001C, strain nth1, stronger effect = lower value 0.998 | locus YDR069C, strain doa4, stronger effect = lower value 1.01 | locus YDR101C, strain arx1, stronger effect = lower value 0.97 | locus YDR137W, strain rgp1, stronger effect = lower value 0.956 | locus YDR150W, strain NUM1, stronger effect = lower value 1 | locus YDR159W, strain sac3, stronger effect = lower value 1.01 | locus YDR162C, strain NBP2, stronger effect = lower value 0.974 | locus YDR195W, strain ref2 1.05 | locus YDR297W, strain sur2, stronger effect = lower value 0.991 | locus YDR318W, strain mcm21, stronger effect = lower value 0.972 | locus YDR334W, strain swr1, stronger effect = lower value 1.01 | locus YDR335W, strain msn5, stronger effect = lower value 1 | locus YDR388W, stronger effect = lower value 0.979 | locus YDR392W, strain spt3, stronger effect = lower value 0.983 | locus YDR502C, strain sam2, stronger effect = lower value 0.968 | locus YEL003W, strain gim4, stronger effect = lower value 0.991 | locus YEL037C, strain rad23, stronger effect = lower value 1.01 | locus YEL061C, strain CIN8 (second series), stronger effect = lower value 0.993 | locus YEL061C, strain CIN8, stronger effect = lower value 1 | locus YER015W, strain faa2, stronger effect = lower value 1.01 | locus YER016W, strain bim1, stronger effect = lower value 1 | locus YER110C, stronger effect = lower value 0.966 | locus YER111C, strain swi4, stronger effect = lower value 0.991 | locus YER155C, strain BEM2 (second series), stronger effect = lower value 0.978 | locus YER155C, strain BEM2, stronger effect = lower value 0.997 | locus YER167W, strain BCK2, stronger effect = lower value 0.991 | locus YFR010W, strain ubp6, stronger effect = lower value 1.01 | locus YGL078C, strain dbp3, stronger effect = lower value 0.989 | locus YGL086W, strain mad1, stronger effect = lower value 0.981 | locus YGL167C, strain pmr1, stronger effect = lower value 0.998 | locus YGL173C, strain kem1, stronger effect = lower value 0.982 | locus YGL227W, strain vid30, stronger effect = lower value 1 | locus YGL240W, strain doc1, stronger effect = lower value 0.987 | locus YGL248W, strain PDE1, stronger effect = lower value 0.993 | locus YGL253W, strain hxk2, stronger effect = lower value 1 | locus YGR078C, strain PAC10, stronger effect = lower value 0.982 | locus YGR135W, strain pre9, stronger effect = lower value 0.959 | locus YGR229C, strain SMI1, stronger effect = lower value 1.01 | locus YGR252W, strain gcn5, stronger effect = lower value 0.881 | locus YHR013C, strain ard1, stronger effect = lower value 1.02 | locus YHR027C, strain rpn1, stronger effect = lower value 1.01 | locus YHR030C, strain SLT2, stronger effect = lower value 0.996 and 0.98 | locus YHR079C, strain IRE1 (second series), stronger effect = lower value 0.969 | locus YHR079C, strain IRE1, stronger effect = lower value 0.973 | locus YHR094C, strain hxt1, stronger effect = lower value 0.995 | locus YHR129C, strain ARP1, stronger effect = lower value 0.996 | locus YHR142W, strain chs7, stronger effect = lower value 0.985 | locus YHR200W, strain rpn10, stronger effect = lower value 0.979 | locus YIL066C, strain RNR3, stronger effect = lower value 0.993 | locus YIL073C, strain SPO22, stronger effect = lower value 0.965 | locus YIL125W, strain kgd1, stronger effect = lower value 0.999 | locus YIR030C, strain dcg1, stronger effect = lower value 0.974 | locus YJL092W, strain hpr5, stronger effect = lower value 1 | locus YJL095W, strain BCK1 (second series), stronger effect = lower value 1.01 | locus YJL095W, strain BCK1, stronger effect = lower value 0.967 and 0.983 | locus YJL115W, strain asf1, stronger effect = lower value 1.01 | locus YJL129C, strain trk1, stronger effect = lower value 1 | locus YJL134W, strain LCB3, stronger effect = lower value 0.997 | locus YJL154C, strain vps35, stronger effect = lower value 0.993 | locus YJL164C, strain tpk1, stronger effect = lower value 0.992 | locus YJL166W, strain qcr8, stronger effect = lower value 0.995 | locus YJL168C, strain set2, stronger effect = lower value 0.971 | locus YJL187C, strain SWE1 (second series), stronger effect = lower value 1.01 | locus YJR043C, strain POL32, stronger effect = lower value 0.967 | locus YJR066W, strain TOR1, stronger effect = lower value 0.897 | locus YJR075W, strain HOC1, stronger effect = lower value 1
